Data from PubChem BioAssay AID504850 (National Center for Advancing Translational Sciences (NCATS), 2011).
The whole screen tested about 2,300 compounds, of which about 1,200 (52%) were called active. About 34% were inconclusive and are not listed. The call rests on the fitted dose curve; in most records, active means well fitted inhibition curve with a large enough effect; inconclusive means small, poorly fitted or top-dose-only effect, or effect the other way; inactive means no such curve, though single readings can be large or run the other way. So high a share suggests a set chosen from earlier hits. The list shows a part of the results.

experiment: Confirmation screen for delayed death inhibitors of the malarial parasite plastid, 48 hour incubation; further: nearly all actives have a fitted effect of over 65% in size; details: P. falciparum-infected erythrocytes, luciferase growth; series mostly up to 28.7 µM
Summary of the method: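 Erythrocytes infected with luciferase-expressing P. falciparum (2% hematocrit, 0.1% parasitemia) incubated with compounds 48 hours at 37 C, 5% CO2, in RPMI/Albumax. Growth inhibition scored as reduced luminescence after detection reagent.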
Potency means the concentration at half of the fitted maximal effect.

Row | SMILES | Potency
1 | O=C1CSC(c2cccnc2)N1CCc1ccccn1 (stereo unspecified) | inactive
2 | C/C=C(\C)C(=O)NCCN1C2=NC[C@H](Cc3ccccc3)N2C[C@H]1Cc1ccc(O)cc1 | 11.2 µM (active)
3 | COc1ccc(/C=N/NC(=O)c2cc(-c3ccccc3OC(C)C)nc3ccccc23)cc1CN1CCOCC1 | inactive
4 | COc1ccccc1-n1c(SCC(=O)Nc2cc(C)on2)nc2c([nH]c3ccccc32)c1=O | 8.91 µM (active)
5 | COc1ccc2[nH]c3c(NCCC4=CCCCC4)ncnc3c2c1 | 5.62 µM (active)
6 | COc1ccc(NC(=O)Cc2coc3cc(C)c(C(C)C)cc23)cc1S(=O)(=O)N1CCOCC1 | 12.6 µM (active)
7 | Cc1cc(NC(=O)CSCC(=O)Nc2ccccc2Oc2ccccc2)no1 | 14.1 µM (active)
8 | Cc1ccc(NC2=C/C(=N\S(=O)(=O)c3cccs3)c3ccccc3C2=O)c(C)c1 | 0.282 µM (active)
9 | CC1CCN(CCNC(=O)C2CCN(S(=O)(=O)c3cccc4nsnc34)CC2)CC1 | 14.1 µM (active)
10 | O=C(COc1ccccc1)NNc1c2ccccc2nc2ccccc12 | 11.2 µM (active)
11 | COC(=O)c1ccc(CNCC(=O)Nc2ccc(C(=O)OC)cc2)cc1 | inactive
12 | COc1ccc(-c2oc3ncn(Cc4ccco4)c(=N)c3c2-c2ccc(OC)cc2)cc1 | 7.94 µM (active)
13 | COC(=O)c1ccccc1SC1CC(=O)N(c2ccccc2)C1=O (stereo unspecified) | inactive
14 | CC(=O)/C(C#N)=C1\NC(=O)C(Cc2ccc(F)cc2)S1 (stereo unspecified) | 10 µM (active)
15 | Cc1[nH]c(=O)[nH]c(=O)c1S(=O)(=O)N1CCCC(C(=O)N2CCN(c3cccc(C(F)(F)F)c3)CC2)C1 (stereo unspecified) | 12.6 µM (active)
16 | COc1ccc(-c2cc(C(=O)N/N=C/c3sccc3C)c3ccccc3n2)c(OC)c1 | 12.6 µM (active)
17 | Cc1ccc(-n2ncc3c(SCc4ccccn4)ncnc32)c(C)c1 | 12.6 µM (active)
18 | CCOC(=O)CCC(=O)Nc1ncnc2c1C(c1ccccc1)c1c(ccc3ccccc13)O2 (stereo unspecified) | 8.91 µM (active)
19 | CCN1C(=O)c2ccccc2Sc2ccc(C(=O)NCCCN3CCCCC3)cc21 | 12.6 µM (active)
20 | COc1cccc(N/C(SCc2cccc([N+](=O)[O-])c2)=C(/C#N)C(N)=O)c1 | inactive
21 | C=CCNC(=O)c1onc(CSc2cccc3ccccc23)c1C(=O)O | inactive
22 | Cc1cccc(-c2c(NC(=O)c3ccco3)oc3ccc(Cl)cc3c2=O)c1 | inactive
23 | COc1cc2c(O)c3c(c(-c4ccc5c(c4)OCO5)c2cc1OC)C(=O)OC3 | 10 µM (active)

Row | SMILES | Potency
24 | COc1ccccc1N(Cc1ccccc1)S(=O)(=O)c1cccc(C(=O)Nc2cc(C)ccn2)c1 | 11.2 µM (active)
25 | COc1cc(/C=C2\COC/C(=C\c3ccc(O)c(OC)c3)C2=O)ccc1O | 6.31 µM (active)
26 | Cc1ccc(C2C3=C(CC(C)(C)CC3=O)N=C3c4ccccc4C(=O)C32)cc1 (stereo unspecified) | 8.91 µM (active)
27 | Cn1c2ccccc2c(=O)c2ccc(C#Cc3ccc(N)cc3)cc21 | 12.6 µM (active)
28 | COc1ccc2cc3cc(C(=O)Nc4ccc5c(c4)OCO5)oc3nc2c1 | 5.01 µM (active)
29 | CCc1ccc(NC(=O)CN(c2cc(C)cc(C)c2)S(=O)(=O)c2c(C)[nH]c(=O)[nH]c2=O)cc1 | 12.6 µM (active)
30 | Cc1cccc(N/N=C(\C(N)=O)C2=NC(C)(C)Cc3ccccc32)c1 | 4.47 µM (active)
31 | Cc1c(C#N)c(NC(=O)CCl)n(Cc2cccs2)c1C | 3.98 µM (active)
32 | COC(=O)c1ccc(CSc2ccccc2C)o1 | inactive
33 | COc1ccc(-n2c(C)cc(C(=O)Cn3c(NCCO)nc4ccccc43)c2C)cc1 | 12.6 µM (active)
34 | O=C(NC1CCN(Cc2ccccc2)CC1)C1CCN(c2nnc(-n3cccc3)s2)CC1 | 10 µM (active)
35 | O=C(Nc1ccc(N2CCOCC2)c(Cl)c1)c1cc2ccccc2o1 | 2.51 µM (active)
36 | O=C(NC1CC1)C1=C[C@@H](C2CCCCC2)C[C@@H](OCc2ccc(CO)cc2)O1 | 12.6 µM (active)
37 | CN(C)c1ccc(CN(C(=O)c2ccccc2Br)C2CCS(=O)(=O)C2)cc1 (stereo unspecified) | 14.1 µM (active)
38 | CCn1c2ccccc2c2cc(/C=N/n3cn[nH]c3=S)ccc21 | 12.6 µM (active)
39 | CS(=O)(=O)Nc1ccc(C2=NN(C(=O)c3ccco3)C(c3ccc(F)cc3)C2)cc1 (stereo unspecified) | 12.6 µM (active)
40 | CC(C)(C)OC(=O)[C@H](Cc1ccccc1)NC(=O)c1nc[nH]c1C(=O)N1CCN(C(=O)OC(C)(C)C)CC1 | 12.6 µM (active)
41 | CCCNC(=O)C(Cc1ccc(F)cc1)NC(=O)c1ccccc1 (stereo unspecified) | 10 µM (active)
42 | Cc1csc(NC(=O)Cc2coc3cc(C)c(C(C)C)cc23)n1 | 14.1 µM (active)
43 | CC(=O)N1CCCN(C(=O)c2cc(COc3c(F)cccc3F)on2)CC1 | inactive
44 | COc1ccc(S(=O)(=O)N(C)c2ccc(C(=O)Nc3cccnc3)cc2)cc1OC | 14.1 µM (active)
45 | O=C(NCc1ccccn1)Nc1cc(Cl)ccc1Cl | 5.01 µM (active)
46 | COc1ccccc1C(=O)Nc1ccc2nc3n(c(=O)c2c1)CCCC3 | 11.2 µM (active)

Row | SMILES | Potency
47 | O=[N+]([O-])c1cccc(/C=C/c2nc[nH]c2[N+](=O)[O-])c1 | 7.94 µM (active)
48 | CCOc1ccccc1NC(=O)/C(C#N)=C/c1cccnc1 | 14.1 µM (active)
49 | O=C(O)c1nn(CCSc2ccccc2F)c(=O)c2ccccc12 | inactive
50 | Cc1ccn2c(NC3CCCC3)c(-c3ccccn3)nc2c1 | 7.08 µM (active)
51 | Cc1[nH]c(=O)c(C(=O)/C=C/c2ccccc2F)c2c1CCCC2 | 7.08 µM (active)
52 | Cc1cc(C)cc(CC(Cc2nc3ccccc3[nH]2)c2nc3ccccc3[nH]2)c1 (stereo unspecified) | 2.24 µM (active)
53 | Cc1ccc(NC(=O)CSc2cccc3cccnc23)c(C)c1 | inactive
54 | COC(=O)C(NC(=O)c1ccccc1C)(Nc1ncc(S(=O)(=O)c2ccc([N+](=O)[O-])cc2)s1)C(F)(F)F (stereo unspecified) | 7.94 µM (active)
55 | COc1ccc(C(c2c(C)n(C)n(-c3ccccc3)c2=O)c2c(C)n(C)n(-c3ccccc3)c2=O)cc1 | 14.1 µM (active)
56 | Cc1noc(C)c1C(=O)Nc1nc(-c2ccc(F)cc2)cs1 | inactive
57 | Cc1ccc(C(=O)NCC(=O)NCCCc2ccccc2)s1 | inactive
58 | COc1cc(/C=C/C(=O)OCC(=O)Nc2c(C)n(C)n(-c3ccccc3)c2=O)cc(OC)c1OC | inactive
59 | O=c1oc2ccccc2c(O)c1CN1CCCCC1 | inactive
60 | O=C(NCc1ccccc1)C(c1cccnc1)N(C(=O)c1ccccn1)c1ccccc1F (stereo unspecified) | inactive
61 | COc1cc(/C=N/NC(=S)Nc2cccc(S(=O)(=O)N(C)C)c2)cc(OC)c1O | inactive
62 | CCOC(=O)c1c(CS(=O)(=O)c2ccccc2)n(C)c2cc(Br)c(O)cc12 | 12.6 µM (active)
63 | COc1ccc(C(C)(C)C)cc1NC(=O)c1[nH]c(C)c(C(C)=O)c1C | 7.94 µM (active)
64 | CSc1ccc(CNc2cccc3ccccc23)cc1 | inactive
65 | Cc1ccc(C)c(-c2nnc(OCC(=O)Nc3cc(C)on3)c3ccccc23)c1 | 14.1 µM (active)
66 | O=C(Cc1n[nH]c(=O)c2ccccc12)OCc1c(Cl)cccc1Cl | inactive
67 | CCN1CCN(c2ccc(NC(=O)c3ccc([N+](=O)[O-])o3)cc2Cl)CC1 | 7.94 µM (active)
68 | CC1CCCCC1NC(=O)/C(C#N)=C/C=C/c1ccccc1[N+](=O)[O-] (stereo unspecified) | 5.01 µM (active)
69 | O=C/C=C/c1c(-c2ccccc2)cc2oc3ccccc3cc1-2 | inactive

Row | SMILES | Potency
70 | O=C1C(=O)c2ccccc2C(O)=C1c1cccc([N+](=O)[O-])c1 | 12.6 µM (active)
71 | COc1ccc2cc3[n+](cc2c1OC)CCc1cc2c(cc1-3)OCO2 | 1.12 µM (active)
72 | Cc1ccc(NC(=O)c2ccc3c(SCC(=O)O)c4c(nc3c2)CCCC4)c(Br)c1 | 11.2 µM (active)
73 | CC(C)(C)c1nc(SCC(=O)Nc2nc3c(s2)CCCC3)c2ccccc2n1 | 4.47 µM (active)
74 | COc1cccc(/C=C2\SC(=S)N(CCC(=O)N3CCCCC3CCO)C2=O)c1 (stereo unspecified) | 10 µM (active)
75 | CC1CCN(C(=O)Cn2cc(C(=O)c3ccco3)c3ccccc32)CC1 | 14.1 µM (active)
76 | C=CCNC(=O)c1onc(CSc2ccc(F)c(F)c2)c1C(=O)O | inactive
77 | O=C(NCc1ccccn1)c1cc(-c2ccc(-c3ccccc3)cc2)nc2ccccc12 | 15.8 µM (active)
78 | CCn1c2ccccc2c2cc(Nc3cc(C)nc4ncnn34)ccc21 | 0.251 µM (active)
79 | COc1ccc(-c2c(-c3cc(OC)cc(OC)c3)n(C)c3ccc(-c4ccc5[nH]ccc5c4)cc23)cc1 | 8.91 µM (active)
80 | CCOC(=O)c1ccc(N2N=C(C)/C(=C/C=C/c3ccco3)C2=O)cc1 | 6.31 µM (active)
81 | O=C(COc1cc2oc(=O)c3c(c2cc1Cl)CCC3)NCC(O)c1ccccc1 (stereo unspecified) | 11.2 µM (active)
82 | CCC(C)[C@H](NC(=O)NCCCOC(C)C)C(=O)OC (stereo partly specified) | inactive
83 | CN(CCCNC(=O)c1ccc(CS(=O)c2ccc(Br)cc2)o1)Cc1ccccc1 (stereo unspecified) | 8.91 µM (active)
84 | COc1ccc2[nH]cc(CCCN3C(=O)c4ccccc4C3=O)c2c1 | inactive
85 | CN(c1ccccc1)S(=O)(=O)c1cc(C(=O)N2CCN(c3ncccn3)CC2)ccc1Cl | 11.2 µM (active)
86 | COc1cc(/C=C/C(=O)c2ccc(O)cc2)ccc1OCC#N | 12.6 µM (active)
87 | CCOc1ccc(S(=O)(=O)N2CCCC(C(=O)NC3CC3)C2)cc1Cl (stereo unspecified) | 12.6 µM (active)
88 | COC(=O)[C@H](Cc1ccccc1)N(C)S(=O)(=O)c1cccc(S(=O)(=O)N(C)[C@@H](Cc2ccccc2)C(=O)OC)c1 | 12.6 µM (active)
89 | O=C(COc1ccccc1)N1c2ccccc2Sc2ccccc21 | 14.1 µM (active)
90 | CN(C)c1ccc2nc3ccc(=[N+](C)C)cc-3sc2c1 | 0.0794 µM (active)
91 | CCCC(=O)Nc1nnc(CC(=O)N2CCCC2)s1 | inactive
